Assay results from PubChem BioAssay AID1159580 (chemical genetic matrix, 2015).
Screen size: about 5,500 compounds; about 2,000 (36%) were called active. About 18% were inconclusive and are not listed. Rule as the data show it: active = normalized growth mostly below about 0.91 (no sharp cut-off); inconclusive = no clear call, values can overlap the other calls; inactive = mostly above about 0.92. Some of the results follow.

Assay: chemical genetic growth profiling, strain panel (AID 1159580);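 also: tested at 20 µM; growth read once vehicle control cultures reached saturation at 30 °C; 1 = growth at the plate median or of vehicle wells; lower values mean less growth of the strain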
Conditions: growth OD

Measured: normalized growth

CC[N+]1(C)CCCC(OC(=O)C(O)(c2ccccc2)c2ccccc2)C1 (stereo not given)
inactive: S. cerevisiae deletion strains, locus YJR066W, strain TOR1, active compounds read low 0.954 | S. cerevisiae deletion strains, locus YKL009W, strain mrt4, active compounds read low 1.01 | S. cerevisiae deletion strains, locus YKL068W, active compounds read low 1.01 | S. cerevisiae deletion strains, locus YKL085W, strain MDH1 (second series), active compounds read low 0.994 | S. cerevisiae deletion strains, locus YKL085W, strain MDH1, active compounds read low 0.994 | S. cerevisiae deletion strains, locus YKL160W, strain elf1, active compounds read low 1.01 | S. cerevisiae deletion strains, locus YKL190W, strain CNB1, active compounds read low 1.01 | S. cerevisiae deletion strains, locus YKR001C, strain vps1, active compounds read low 1.02 | S. cerevisiae deletion strains, locus YKR026C, strain gcn3, active compounds read low 1.04 | S. cerevisiae deletion strains, locus YKR091W, strain srl3, active compounds read low 1.02 | S. cerevisiae deletion strains, locus YLL001W, strain dnm1, active compounds read low 1.01 | S. cerevisiae deletion strains, locus YLL026W, active compounds read low 1.02 | S. cerevisiae deletion strains, locus YLL041C, strain sdh2, active compounds read low 1.02 | S. cerevisiae deletion strains, locus YLR027C, strain aat2, active compounds read low 1.01 | S. cerevisiae deletion strains, locus YLR039C, strain RIC1, active compounds read low 1.03 | S. cerevisiae deletion strains, locus YLR058C, strain SHM2, active compounds read low 1.01 | S. cerevisiae deletion strains, locus YLR102C, strain apc9, active compounds read low 1 | S. cerevisiae deletion strains, locus YLR113W, strain HOG1, active compounds read low 1.05 | S. cerevisiae deletion strains, locus YLR221C, strain rsa3, active compounds read low 1.01 | S. cerevisiae deletion strains, locus YLR258W, strain gsy2, active compounds read low 1.02 | S. cerevisiae deletion strains, locus YLR262C, strain YPT6 (second series), active compounds read low 1.02 | S. cerevisiae deletion strains, locus YLR262C, strain YPT6, active compounds read low 1.07 | S. cerevisiae deletion strains, locus YLR268W, strain sec22, active compounds read low 1.01 | S. cerevisiae deletion strains, locus YLR320W, strain mms22, active compounds read low 1.02 | S. cerevisiae deletion strains, locus YLR330W, strain CHS5, active compounds read low 1.01 | S. cerevisiae deletion strains, locus YLR342W, strain FKS1 (second series), active compounds read low 1.03 | S. cerevisiae deletion strains, locus YLR342W, strain FKS1, active compounds read low 1.03 | S. cerevisiae deletion strains, locus YLR357W, strain rsc2, active compounds read low 1.02 | S. cerevisiae deletion strains, locus YLR370C, strain arc18, active compounds read low 1.03 | S. cerevisiae deletion strains, locus YLR371W, strain rom2, active compounds read low 1.01 | S. cerevisiae deletion strains, locus YLR384C, strain iki3, active compounds read low 1.02 | S. cerevisiae deletion strains, locus YLR418C, strain cdc73, active compounds read low 1.03 | S. cerevisiae deletion strains, locus YML016C, strain PPZ1, active compounds read low 1 | S. cerevisiae deletion strains, locus YML032C, strain rad52, active compounds read low 1.02 | S. cerevisiae deletion strains, locus YML120C, strain ndi1, active compounds read low 1.01 | S. cerevisiae deletion strains, locus YML124C, strain tub3, active compounds read low 1.01 | S. cerevisiae deletion strains, locus YMR058W, strain fet3, active compounds read low 1.02 | S. cerevisiae deletion strains, locus YMR078C, strain ctf18, active compounds read low 0.998 | S. cerevisiae deletion strains, locus YMR125W, strain sto1, active compounds read low 1.02 | S. cerevisiae deletion strains, locus YMR129W, active compounds read low 1.03 | S. cerevisiae deletion strains, locus YMR205C, strain PFK2, active compounds read low 1.03 | S. cerevisiae deletion strains, locus YMR223W, strain ubp8, active compounds read low 1.03 | S. cerevisiae deletion strains, locus YMR231W, strain pep5, active compounds read low 1.03 | S. cerevisiae deletion strains, locus YMR263W, strain SAP30, active compounds read low 1.01 | S. cerevisiae deletion strains, locus YMR307W, strain GAS1, active compounds read low 1.1 | S. cerevisiae deletion strains, locus YNL067W, strain RPL9B, active compounds read low 1.01 | S. cerevisiae deletion strains, locus YNL071W, strain lat1, active compounds read low 1.02 | S. cerevisiae deletion strains, locus YNL128W, strain TEP1, active compounds read low 1.03 | S. cerevisiae deletion strains, locus YNL153C, strain GIM3, active compounds read low 0.997 | S. cerevisiae deletion strains, locus YNL183C, strain NPR1, active compounds read low 0.942 | S. cerevisiae deletion strains, locus YNL209W, strain ssb2, active compounds read low 1.02 | S. cerevisiae deletion strains, locus YNL233W, strain BNI4, active compounds read low 1.01 | S. cerevisiae deletion strains, locus YNL248C, strain rpa49, active compounds read low 1.02 | S. cerevisiae deletion strains, locus YNL250W, strain rad50, active compounds read low 1.01 | S. cerevisiae deletion strains, locus YNL271C, strain bni1, active compounds read low 1.03 | S. cerevisiae deletion strains, locus YNL298W, strain CLA4, active compounds read low 1.01 | S. cerevisiae deletion strains, locus YNL307C, strain MCK1, active compounds read low 1.02 | S. cerevisiae deletion strains, locus YNL322C, strain KRE1 (second series), active compounds read low 1.01 | S. cerevisiae deletion strains, locus YNL322C, strain KRE1, active compounds read low 1.01 | S. cerevisiae deletion strains, locus YNR049C, strain mso1, active compounds read low 1.02 | S. cerevisiae deletion strains, locus YNR052C, strain pop2, active compounds read low 1.02 | S. cerevisiae deletion strains, locus YOL006C, strain TOP1, active compounds read low 1 | S. cerevisiae deletion strains, locus YOL012C, strain htz1 0.812 | S. cerevisiae deletion strains, locus YOL147C, strain pex11, active compounds read low 1.01 | S. cerevisiae deletion strains, locus YOR001W, strain rrp6, active compounds read low 1.01 | S. cerevisiae deletion strains, locus YOR061W, strain CKA2, active compounds read low 1.01 | S. cerevisiae deletion strains, locus YOR069W, strain VPS5, active compounds read low 1.01 | S. cerevisiae deletion strains, locus YOR070C, strain gyp1, active compounds read low 1.01 | S. cerevisiae deletion strains, locus YOR080W, strain dia2, active compounds read low 1.01 | S. cerevisiae deletion strains, locus YOR083W, strain WHI5, active compounds read low 1.01 | S. cerevisiae deletion strains, locus YOR106W, strain vam3, active compounds read low 1.02 | S. cerevisiae deletion strains, locus YOR136W, strain idh2, active compounds read low 1.01 | S. cerevisiae deletion strains, locus YOR144C, strain elg1, active compounds read low 1.01 | S. cerevisiae deletion strains, locus YOR184W, strain ser1, active compounds read low 1 | S. cerevisiae deletion strains, locus YOR231W, strain MKK1, active compounds read low 1.03 | S. cerevisiae deletion strains, locus YOR265W, strain rbl2, active compounds read low 1.01 | S. cerevisiae deletion strains, locus YOR270C, strain vph1, active compounds read low 1.1 | S. cerevisiae deletion strains, locus YOR290C, strain snf2, active compounds read low 1.01 | S. cerevisiae deletion strains, locus YOR316C, strain cot1, active compounds read low 1.01 | S. cerevisiae deletion strains, locus YPL051W, strain arl3, active compounds read low 1.01 | S. cerevisiae deletion strains, locus YPL078C, strain atp4, active compounds read low 1.02 | S. cerevisiae deletion strains, locus YPL106C, strain sse1, active compounds read low 1.02 | S. cerevisiae deletion strains, locus YPL240C, strain hsp82, active compounds read low 1.04 | S. cerevisiae deletion strains, locus YPL256C, strain CLN2, active compounds read low 1.04 | S. cerevisiae deletion strains, locus YPR119W, strain clb2, active compounds read low 1.01 | S. cerevisiae deletion strains, locus YPR141C, strain kar3, active compounds read low 1.01 | S. cerevisiae deletion strains, locus YPR163C, strain tif3, active compounds read low 1.01 | S. cerevisiae deletion strains, locus YPR167C, strain met16, active compounds read low 1.01 | S. cerevisiae deletion strains, strain wtn01, active compounds read low 1.01 | S. cerevisiae strains, strain wild type, active compounds read low 1.01
